From PubChem
The list is not random: actives were taken first. Their share in the collection is about 11%.
Pf growth 96h: P. falciparum growth inhibition at 96 hours. Potency, µM (series often up to 28.7 µM), for the others: top-dose activity change, negative = inhibition, usual class: inhibitors. P. falciparum luciferase reporter growth, 96 h. 320,000 tested, 6.9% active; also: % is scaled to controls: 0 for no effect and ±100 for the full control effect
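Luminescence readout: decreased luciferase signal marks inhibited growth of reporter-expressing P. falciparum in infected red cells (2% hematocrit, 0.05% parasitemia final), exposed to compound two generations (96 h, 37 C, 5% CO2).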
Vaccinia mCherry: vaccinia inhibition (mCherry reporter). 310,000 tested, 0.63% active. Potency, µM (top dose mostly 36.5 µM), for the others: at the top dose activity change, negative = inhibition, most hits filed as inhibitors. Vaccinia virus mCherry reporter infection, fluorescence. AID 720579; calls by dose curve; tested in A549 cells; also: % is scaled to controls: 0 for no effect and ±100 for the full control effect; nearly all actives have a fitted effect of over 35% in size
NS1 inh: inhibitors of influenza NS1 protein function; Potency, µM (top dose mostly 46.1 µM), for the others: at the highest dose activity, positive = more growth; 270,000 tested, 0.4% active; calls by dose curve; also: actives are rising curves; nearly all actives have a fitted effect of over 50% in size
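S. cerevisiae expressing influenza A NS1, grown in glucose, washed, then diluted 1:100 into pH 6.0 -URA galactose medium with 23 nl compound. Growth recovery read as OD600; NS1-free strain serves as control.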
HCV inhibitor: HCV inhibition. Huh7.5.1 HCVcc-Cre infection, luciferase reporter, 44 h. Potency, µM (doses to about 41.8 µM), inactives show top-dose activity change, negative = inhibition, hits mostly inhibitors. 340,000 tested, 3.4% active; also: % is scaled to controls: 0 for no effect and ±100 for the full control effect
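1,000 cells/well; 4 h culture; + compound; + HCVcc-Cre (~0.5 moi); 44 h; luciferase substrate, RT 15 min; read 15 sec.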
Vaccinia Venus: inhibitors of vaccinia virus (Venus reporter) | AID 720580 | 330,000 tested, 0.46% active | Potency, µM (titrated, usually from 36.5 µM), without a hit: at the top dose activity change, negative = inhibition, usual class: inhibitors | Vaccinia virus Venus reporter expression, fluorescence; calls by dose curve; tested in A549 cells; also: % is scaled to controls: 0 for no effect and ±100 for the full control effect; nearly all actives have a fitted effect of over 30% in size
Pf growth 48h: P. falciparum growth inhibition at 48 hours (one generation); P. falciparum luciferase growth in erythrocytes, 48 h; Potency, µM (top dose mostly 28.7 µM), for inactives: at the highest dose activity change, negative = inhibition, actives largely listed as inhibitors; 310,000 tested, 5.9% active; AID 504832; also: % is scaled to controls: 0 for no effect and ±100 for the full control effect
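Luciferase-expressing P. falciparum in infected erythrocytes (2% hematocrit, 0.1% parasitemia final) in RPMI 1640/0.5% Albumax were exposed to compound for 48 hours at 37 C, 5% CO2; growth read as luminescence.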
* marks the source's active call; other numbers are inactive results; i = inactive; ? = inconclusive; · = not tested or not shown. Unless noted, calls follow the shape of the dose curve; as a rule, active = well fitted inhibition curve with a large enough effect; inconclusive = small, poorly fitted or top-dose-only effect, or another doubt; inactive = no such curve, though single readings can be large or run the other way. Potency is read from the fitted curve at half-maximal effect.

SMILES | Pf growth 96h | Vaccinia mCherry | NS1 inh | HCV inhibitor | Vaccinia Venus | Pf growth 48h
O=S(=O)(Nc1ccc(Oc2ncccn2)c(Cl)c1)c1ccc(Cl)cc1 | · | -17% | 9% | -2% | -24% | 11%
COCCn1cnc2c1c(=O)n(CC(=O)NC1CCCCC1)c(=O)n2Cc1ccccc1 | · | i | · | · | -5% | ·
Cc1cccc(NC(=O)C2CCCN(S(=O)(=O)c3c(C)[nH]c(=O)[nH]c3=O)C2)c1C (stereo unspecified) | · | -1% | · | · | -1% | ·
COc1c(OC(C)=O)ccc(/C=C/c2ccc3cccc(OC)c3n2)c1[N+](=O)[O-] | ? | ? | 20% | ? | ? | ?
Cc1cc(C)n2nc(CC(=O)NC3CCCCCCC3)nc2n1 | ? | · | -5% | 7% | · | -8%
C/C(=N/OCO/N=C(\C)c1ccccc1F)c1ccccc1F | 1.7µM* | -4% | 0% | -6% | -5% | -5%
COc1ccc(/C=N/NC(=O)c2cccc(NC(=O)c3ccc(F)cc3)c2)c(C(=O)O)c1OC | ? | i | · | 0% | -2% | ?
N[C@@H](Cn1cc(I)c(=O)[nH]c1=O)C(=O)O | · | · | -4% | · | · | ·
Cc1ccc2[nH]c(=O)c(CN(CCCN3CCOCC3)C(=O)Nc3ccc(Cl)cc3)cc2c1 | 0% | · | -10% | ? | · | 3.7µM*
CNC(=S)N/N=C/c1c2ccccc2c(Cl)c2ccccc12 | 10µM* | -5% | -19% | ? | -4% | 2.6µM*
COc1ccc(C(=O)N2CCC(C(=O)Nc3ccccc3OC)CC2)cc1 | -1% | · | 2% | -15% | · | -6%
CCCCSc1nnc([C@H](CC(C)C)NC(=O)OC(C)(C)C)o1 | 9% | · | -31% | -8% | · | ?
CCOc1ccc(N(CC(=O)NCc2ccccc2Cl)S(=O)(=O)c2c(C)[nH]c(=O)[nH]c2=O)cc1 | 36% | i | -3% | 4% | -17% | -1%
CC1(C)CC(=O)c2c(O)cc(OCC(=O)Nc3ccc(S(N)(=O)=O)cc3)cc2O1 | ? | 7% | 8% | ? | -8% | -12%
CCc1ccc(CC2S/C(=C(\C#N)C(C)=O)NC2=O)cc1 (stereo unspecified) | 2.9µM* | · | -4% | 2% | · | ?
Cc1ccc(-n2c(-c3ccccc3)n[nH]c2=S)c(C)c1 | 13µM* | · | 24% | 17% | · | -13%
CCC(=O)c1ccc2c(c1)N(CCCN1CCN(CCO)CC1)c1ccccc1S2 | 4.8µM* | · | · | · | · | 2.7µM*
CCOC(=O)n1c(=O)n(C)c2ccc(Cl)cc21 | 22% | i | · | 3.2µM* | -3% | 36%
NCC12CC3CC(C1)CC(c1ccc(Br)cc1)(C3)C2 | 8% | ? | -10% | 13µM* | 22µM* | 0%
Oc1cccc2ccc(/C=C/c3c(F)cccc3Cl)nc12 | 182% | ? | -1% | 11µM* | -7% | 237%
Nc1nc(-c2ccccc2)c(N=Nc2cccc3ccccc23)s1 | ? | ? | 6% | ? | ? | 11%
COc1ccc(-c2cc(C(F)(F)F)n3ncc(C(=O)N4CCc5ccccc5C4)c3n2)cc1 | 25% | -8% | -2% | 3% | -13% | 9.3µM*
COc1ccc(-c2nc(C(=O)NCC3CCCO3)cc3c2[nH]c2ccccc23)cc1 (stereo unspecified) | 7.4µM* | ? | -46% | 3.5µM* | -21% | 5.2µM*
COc1cc(NC(=O)COc2ccc(F)cc2)nc(OC)n1 | 13µM* | -12% | -16% | 7% | -7% | 12%
COc1ccc(-c2noc(CSCC(=O)Nc3cccc(C(F)(F)F)c3)n2)cc1OC | · | i | · | · | -9% | ·
SMILES | Pf growth 96h | Vaccinia mCherry | NS1 inh | HCV inhibitor | Vaccinia Venus | Pf growth 48h
Nc1nc(N)c(N=Nc2ccc(SCC(=O)O)cc2)c(=O)[nH]1 | 9% | i | 7% | -6% | -9% | 20%
Nc1c2c(nc3ccn(Cc4ccccc4)c(=O)c13)CCC2 | 2.9µM* | · | -58% | -7% | -26% | ·
CCOC(=O)c1cnc2c(OC)cccc2c1N1CCN(c2ccccc2OC)CC1 | 12% | ? | -45% | ? | -22% | 7.4µM*
COc1ccc(-n2c(Cc3cccn3C)nnc2SCC(=O)Nc2cccc(OC)c2)cc1 | 17% | · | -3% | -2% | · | ?
O=C(NC1CCCCCC1)c1ccc(OCC2CCCO2)cc1 (stereo unspecified) | 89% | 0% | -3% | ? | -23% | 51%
CCN(CCO)c1ccc(Nc2cc(-c3ccc(-c4ccccc4)cc3)ncn2)cc1 | · | 32µM* | · | · | -25% | ·
Cc1cccc(CSc2cccc3cccnc23)c1 | 4.7µM* | ? | -125% | 19% | ? | 32%
CCC(C)SCC(=O)Nc1ccc(S(=O)(=O)N2CCOCC2)cc1OC (stereo unspecified) | -12% | -13% | -8% | 11µM* | -20% | -8%
O=C(CN1CCN(C(=O)c2cccc(S(=O)(=O)N3CCCC3)c2)CC1)Nc1ccccc1Cl | ? | · | · | 0% | · | 10µM*
CC(C)(C)OC(=O)N1CCC2(CC1)Oc1ccc(F)cc1C(=O)C21CC(c2cccnc2)=NO1 (stereo unspecified) | ? | 2% | 0% | 23% | -19% | 10µM*
c1ccc(CC2CCN(c3nnnn3-c3ccccc3)CC2)cc1 | -27% | i | -35% | -5% | -17% | ?
Cc1cccc(/C=C/C(=O)c2ccc([N+](=O)[O-])o2)c1 | -1% | ? | · | 0.63µM* | 11µM* | ?
CCC(=O)N1N=C2C3CCN(CC3)C2C1c1ccc(C)cc1 (stereo unspecified) | 4.1µM* | i | 2% | 10% | -9% | 14%
COc1ccc(S(=O)(=O)Nc2ccc(S(=O)(=O)N3CCCCC3)cc2)cc1C | ? | · | 10% | 35µM* | · | ?
COC(=O)C1=C(c2cccc(OCc3ccccc3)c2)C[C@@H]2CC[C@H]1N2C(=O)NC1CCN(Cc2ccccc2)CC1 | ? | -15% | · | 10µM* | ? | 13µM*
COc1cc(NC(=O)c2cc(-c3ccccc3Cl)on2)cc(OC)c1OC | 12µM* | i | 5% | 1.1µM* | ? | 0%
CSc1nc(-c2ccc(Cl)cc2)c(C#N)c(=O)[nH]1 | 14% | i | 3% | 4% | -4% | 5%
CCC(C)NC(=O)C(Cc1ccccc1)n1cccc1 (stereo unspecified) | ? | -10% | -2% | -8% | -14% | 8%
COc1cc(/C=N/N2CCN(C3c4ccccc4-c4ccccc43)CC2)ccc1O | ? | · | 11% | ? | ? | ?
CC(=O)c1ccc(C(=O)NCc2nc(-c3ccccc3NC(=O)c3cc(C)oc3C)oc2C)cc1 | · | -11% | · | · | -1% | ·
CCOc1ccc2ncc(S(=O)(=O)c3ccc(C)cc3)c(N3CCC4(CC3)OCCO4)c2c1 | 7.4µM* | -29% | 10% | ? | ? | 12µM*
Cn1nccc1C(=O)NC(=S)Nc1cc(Cl)cc(Cl)c1 | -15% | i | 9% | -13% | ? | ?
Cc1ccccc1C(=O)N1CCc2cc(-c3csc(NC(=O)CN4CCCC4)n3)ccc21 | -5% | i | 5% | ? | -13% | 4.1µM*
